# Shown are actives, neighbours in structure and some others; about 3.3% of the full set was active somewhere.
# Calb FLC = C. albicans growth inhibition with fluconazole, primary screen, CaCi-2 strain, Alamar Blue fluorescence. 0.57% of 300,000 active. growth inhibition, % (concentration not given with the values). C. albicans CaCi-2 (fluconazole-resistant clinical isolate) + fluconazole, 48 h. AID 1979, 2009;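 active means growth inhibition above about 58% in most replicates, limit read from the data, passing the limit was not always enough; inconclusive means exactly half the replicates above a set limit; inactive means most replicates below a set limit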;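 further: all wells also contain fluconazole at 8 µg/ml as a sub-toxic cotreatment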
# H9c2 protect = cardioprotection against H2O2-induced cell death, primary screen, uHTS, H9c2 cells, ATPLite luminescence | H9c2 cardiomyocytes, H2O2 injury protection, 2 h | 0.63% of 360,000 active | protection from H2O2 cell death, % at 20 µM;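 active means compounds giving at least 50% protection of heart cells from peroxide-induced death in the single-dose screen, raw or plate-pattern-corrected value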
# KCC2 mod = KCC2 cotransporter modulators, thallium flux, primary screen, cell-based, HEK293 KCC2, FluoZin-2 fluorescence, MLSMR | AID 1456, 2008 | KCC2 cells, thallium flux FluoZin-2 fluorescence | B-score of Tl+ flux slope (higher = more flux/activation; lower = inhibition) at 10 µM | 2.2% of 190,000 active;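 active means thallium flux slope and its plate-corrected score both differing from the plate sample mean at a set confidence after two filtering rounds, in either direction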;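 further: slope of fluorescence scaled to starting intensity during 10 to 20 s after thallium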
# Target sequence (Q9H2X9 whole entry, looked up): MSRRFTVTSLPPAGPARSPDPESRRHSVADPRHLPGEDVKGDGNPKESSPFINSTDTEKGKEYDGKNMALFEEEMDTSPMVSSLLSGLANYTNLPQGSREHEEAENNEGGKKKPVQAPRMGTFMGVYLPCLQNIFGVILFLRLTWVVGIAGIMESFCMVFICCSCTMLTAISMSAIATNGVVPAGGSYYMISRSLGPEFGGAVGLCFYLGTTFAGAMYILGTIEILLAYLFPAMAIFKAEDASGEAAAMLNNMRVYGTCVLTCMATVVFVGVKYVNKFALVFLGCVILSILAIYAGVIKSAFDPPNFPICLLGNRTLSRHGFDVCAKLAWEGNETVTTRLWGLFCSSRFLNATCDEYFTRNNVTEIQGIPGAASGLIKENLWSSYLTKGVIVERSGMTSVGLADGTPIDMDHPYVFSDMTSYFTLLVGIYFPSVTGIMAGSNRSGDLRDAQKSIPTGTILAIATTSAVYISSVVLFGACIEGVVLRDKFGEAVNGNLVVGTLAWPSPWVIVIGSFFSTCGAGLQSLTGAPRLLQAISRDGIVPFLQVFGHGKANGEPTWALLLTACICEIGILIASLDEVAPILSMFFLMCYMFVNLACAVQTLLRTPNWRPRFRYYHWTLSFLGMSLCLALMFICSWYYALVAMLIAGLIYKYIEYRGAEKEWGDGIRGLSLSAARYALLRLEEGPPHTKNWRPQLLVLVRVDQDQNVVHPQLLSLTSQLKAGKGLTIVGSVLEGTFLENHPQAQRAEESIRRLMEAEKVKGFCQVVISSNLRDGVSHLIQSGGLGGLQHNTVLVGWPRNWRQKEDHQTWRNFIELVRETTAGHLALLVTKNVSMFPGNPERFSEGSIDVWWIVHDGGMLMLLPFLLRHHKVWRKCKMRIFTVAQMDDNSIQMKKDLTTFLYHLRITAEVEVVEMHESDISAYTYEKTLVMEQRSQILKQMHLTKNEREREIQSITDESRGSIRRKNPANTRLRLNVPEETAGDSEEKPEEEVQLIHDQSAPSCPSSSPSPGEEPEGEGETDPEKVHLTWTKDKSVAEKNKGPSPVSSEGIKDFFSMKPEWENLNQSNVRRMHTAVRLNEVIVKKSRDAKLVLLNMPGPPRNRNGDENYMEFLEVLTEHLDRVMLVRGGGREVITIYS
# Efflux pump inh = inhibitors of Candida efflux pumps in yeast, primary screen, S. cerevisiae, Nile Red, multiplex | 0.44% of 330,000 active | inhibition, % at 10 µM | S. cerevisiae Candida pump triplex;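 active means plate passing quality check with inhibition over a set limit, or well fluorescence over plate mean plus 4 SD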;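 further: Nile Red retained in pooled yeast measured as flow cytometry median fluorescence; higher means more Nile Red kept so more efflux inhibition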
# PHOSPHO1 inh = PubChem AID 1565; Phosphoethanolamine/phosphocholine phosphatase (Homo sapiens), Q8TCT1; recombinant PHOSPHO1, absorbance phosphatase assay; inhibition, % at 13.3 µM; 1.1% of 290,000 active; in the data active means inhibition above about 60%
# KCC2 sec1 = KCC2 modulators in sodium-free buffer, confirmation, cell-based, HEK293 KCC2, thallium flux, secondary assay | FluoZin2 fluorescence; stronger effect = higher value | normalised thallium flux (F/F0 slope) at 10 µM | 15% of 3,700 active | shares compounds with KCC2 mod;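 active means thallium flux slope above the same plate's solvent-only control mean plus 3 SD; inconclusive means the two replicate wells disagree; inactive means no significant difference from solvent-only control wells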
# KCC2 bumet counter = thallium flux persisting under bumetanide in KCC2 cells, confirmation, counter-screen for KCC2 modulator project, cell-based, HEK293 KCC2, FluoZin2, secondary assay 3; AID 1714, 2009; shares compounds with KCC2 mod; normalized thallium flux at 10 µM; HEK293-KCC2 + bumetanide/ouabain; stronger effect = higher value; 49% of 3,700 active;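 active means thallium entry rate above the same plate's blocked-transporter control wells by more than 3 SD; inconclusive means the two repeat wells disagree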;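 further: raw slope of fluorescence over initial fluorescence between 10 and 20 s after thallium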
# KCC2 secondary2 = KCC2 modulators without ouabain present, confirmation, cell-based, HEK293 KCC2, thallium flux, FluoZin2, secondary assay 2 | normalized thallium flux at 10 µM | 23% of 3,700 active | AID 1715, 2009 | shares compounds with KCC2 mod | thallium flux FluoZin2 fluorescence; actives lie on both sides; F/F0 rise rate, 10–20 s post-thallium;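 active means thallium flux slope more than 3 SD above or below the plate's solvent-only control mean, mostly below; inconclusive means the two repeat wells disagreed; inactive means no significant shift from solvent-only controls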
# HEK293 Tl flux = thallium flux modulation in parental HEK cells, confirmation, counter-screen for KCC2 modulator project, cell-based, counterscreen 1 | shares compounds with KCC2 mod | HEK293 parental cells, thallium flux FluoZin2, ouabain; baseline-ratio fluorescence slope, 10–20 s after thallium | thallium flux rate (normalised fluorescence) at 10 µM | 46% of 3,700 active;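 active means thallium flux rate significantly above the same plate's solvent-only control wells, beyond their mean plus 3 SD; inconclusive means the two replicate wells gave conflicting results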
# KCC2 ouabain = KCC2 inhibitors and activators, ouabain retest, confirmation, HEK-KCC2 cells | shares compounds with KCC2 mod | HEK293-KCC2, thallium flux FluoZin2 fluorescence; bidirectional: low = inhibitor, high = activator | raw Tl+ flux slope (below DMSO = inhibition, above = activation) at 10 µM | 48% of 3,700 active;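 active means thallium flux slope beyond 3 SD from same-plate DMSO control mean in most replicates, usually higher, sometimes lower; inconclusive means repeat tests gave conflicting results; inactive means no significant difference from controls in most replicates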;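 further: slope of initial-normalized fluorescence between seconds 10 and 20 after thallium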
# HEK293 Tl flux2 = native HEK Tl+ uptake effects, second counter-screen – HEK cells, counterscreen 2, counter-screen for KCC2 modulator project, confirmation | HEK293 parental, thallium flux FluoZin-2 fluorescence slope | AID 1718, 2009 | shares compounds with KCC2 mod | 33% of 3,700 active | thallium flux slope at 10 µM;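 active means thallium flux slope above the same plate's solvent-control mean plus 3 SD in both duplicate wells; inconclusive means duplicate wells that disagreed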;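 further: run without ouabain in cells lacking the KCC2 cotransporter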
# Numbers stand for hits; i = inactive; ? = inconclusive; nt = no result shown.
SMILES,Calb FLC,H9c2 protect,KCC2 mod,Efflux pump inh,PHOSPHO1 inh,KCC2 sec1,KCC2 bumet counter,KCC2 secondary2,HEK293 Tl flux,KCC2 ouabain,HEK293 Tl flux2
CCc1ccc(CNC(=O)CCn2nc(C)c3c(C)n(-c4ccccc4)nc3c2=O)cc1,i,i,nt,i,i,nt,nt,nt,nt,nt,nt
CN(C)S(=O)(=O)c1ccc(N2CCCC2)c(C(=O)NNC(=O)c2ccccc2)c1,nt,i,nt,i,nt,nt,nt,nt,nt,nt,nt
CCOC(=O)c1ccc(NC(=O)CC2C(=O)N(c3ccc(F)cc3)C(=O)N2CCC(C)C)cc1 (centres undefined),?,i,-3.5,i,i,i,i,i,i,i,i
Cc1ccc(Cn2c(SCC(=O)Nc3cc(C)on3)nc3ccccc3c2=O)cc1,i,i,nt,i,i,i,i,?,0.016,0.027,0.019
CCC(c1nnnn1Cc1ccccc1)N1CCN(c2ccccc2)CC1 (centres undefined),i,i,-3.9,i,i,i,i,?,i,0.015,i
O=C(CSc1nnc(CNc2ccc(F)cc2)o1)c1ccccc1,?,i,-3.8,i,i,i,i,i,i,i,i
O=C(NC(=S)NCCC1=CCCCC1)c1ccco1,i,i,79,i,i,0.034,0.16,0.046,?,0.11,0.037
O=C(NC1CCCC1)C(c1ccncc1)N(Cc1ccco1)C(=O)c1ccc(-c2ccccc2)[nH]1 (centres undefined),i,i,-3.3,i,i,i,?,0.024,i,?,i
CCCN1C(=O)c2ccc(C(=O)Nc3nccs3)cc2C1=O,i,i,6,i,i,i,?,i,i,i,i
Cc1cccc(Nc2nnc(SCC(=O)Nc3ncc(C(F)(F)F)cc3Cl)s2)c1C,i,i,-3.6,i,i,i,i,0.024,i,?,i
CCOC(=O)C1CCN(C2CC(=O)N(c3cccc(Cl)c3)C2=O)CC1 (centres undefined),i,i,3,i,i,i,0.0085,i,i,i,i
COc1ccccc1-c1cnc(C(O)c2ccc(F)cc2C)[nH]1 (centres undefined),nt,i,nt,nt,nt,nt,nt,nt,nt,nt,nt
Fc1cnc(N2CCOCC2)nc1N1CCOCC1,i,i,i,i,i,nt,nt,nt,nt,nt,nt
O=C(Cn1c(-c2ccccc2)noc1=O)Nc1ccc(N2CCCCCC2)cc1,i,i,nt,i,i,i,i,i,i,0.016,i
CC1(C(=O)CSc2nc3ccccc3[nH]2)CCC(=O)O1 (centres undefined),i,i,i,i,i,nt,nt,nt,nt,nt,nt
CC1=NN(c2ccccc2)C(=O)C1C(=O)c1cc([N+](=O)[O-])cc([N+](=O)[O-])c1 (centres undefined),i,i,i,i,i,nt,nt,nt,nt,nt,nt
Cc1nn2c(NCC(C)C)c3c(nc2c1-c1ccccc1)CCC3,i,i,9.5,i,i,i,i,i,i,i,i
C/C(N)=C(/C#N)C(=O)CSc1nc2cc(Cl)ccc2c(=O)n1Cc1ccco1,i,i,nt,i,i,nt,nt,nt,nt,nt,nt
O=C(/C=C/c1ccccc1)NC(=S)N1CCSCC1,i,i,9.7,i,i,0.022,0.026,?,0.018,0.025,0.02
Cn1nc(C(=O)NNC(=O)CCc2ccccc2Cl)c2ccccc2c1=O,i,i,nt,i,nt,nt,nt,nt,nt,nt,nt
Cc1nn(CC(=O)O)c2ccccc12,i,i,6.6,i,i,i,i,i,i,i,i
CNS(=O)(=O)c1cc(NC(=O)c2cncn2-c2ccccc2)ccc1C,i,i,nt,i,i,nt,nt,nt,nt,nt,nt
COC(=O)c1ccc(C2c3c(oc4ccccc4c3=O)C(=O)N2CCCN2CCOCC2)cc1 (centres undefined),i,i,-4.5,i,i,i,0.0061,i,i,i,i
CN1/C(=C/C(=O)C2CCC2)Sc2ccccc21,i,i,-4.56,i,i,i,i,0.0216,i,0.0139,i
CCOC(=O)Cc1cc(=O)n2[nH]c(-c3ccccc3)c(-c3ccccc3)c2n1,i,i,6,i,i,i,0.018,i,0.014,?,0.014
SMILES,Calb FLC,H9c2 protect,KCC2 mod,Efflux pump inh,PHOSPHO1 inh,KCC2 sec1,KCC2 bumet counter,KCC2 secondary2,HEK293 Tl flux,KCC2 ouabain,HEK293 Tl flux2
Nc1ccc(C#Cc2ccc3c(=O)c4ccccc4oc3c2)cc1,i,i,nt,i,i,nt,nt,nt,nt,nt,nt
COc1ccccc1CNC(=O)COc1ccc(C)cc1,i,i,nt,i,i,nt,nt,nt,nt,nt,nt
C#CCNC(=O)c1ccc2sc([C@H]3C[C@H](O)[C@@H](CO)O3)nc2c1,nt,i,nt,nt,nt,nt,nt,nt,nt,nt,nt
CCOc1ccc2nc(NC(=S)N(C)C)sc2c1,104,i,nt,i,91,0.018,0.13,i,0.047,0.057,0.02
COC(=O)[C@@H](NC(=O)O[C@@H]1C(=O)c2ccc(OC)cc2O[C@H]1c1cccc(C(F)(F)F)c1)C(C)C,i,nt,5.6,i,i,i,0.011,i,0.015,?,0.013
COc1ccc(NC(=S)NCCCc2ccccc2)cc1,i,i,-4.8,i,i,i,?,0.023,i,i,i
Cc1ccc(C2(C)NC(=O)N(CC(=O)N(Cc3ccccc3)C(C)(C)C)C2=O)cc1 (centres undefined),i,i,nt,i,i,nt,nt,nt,nt,nt,nt
COc1ccc(CN(C)C(=O)CNC(=O)c2cccs2)c(OC)c1,nt,i,nt,i,nt,nt,nt,nt,nt,nt,nt
S=C1NC2(CCCCCC2)N=C1c1ccccc1,i,i,4.6,i,i,i,0.016,i,?,?,i
COc1ccc([N+](=O)[O-])cc1C1NN=C(c2ccccc2O)S1 (centres undefined),i,i,i,i,i,nt,nt,nt,nt,nt,nt
COc1cccc(NC(=O)CN(C)C(=O)CNC(=O)c2ccc3ccccc3c2)c1,i,i,nt,i,nt,nt,nt,nt,nt,nt,nt
CCN(CC)CC#CCOC(=O)C(O)(c1ccccc1)C1CCCCC1 (centres undefined),nt,i,i,i,i,i,i,i,i,i,i

# High-throughput results as filed in PubChem.
